In the first assay the target is TSPYL2. The experiment in a line: pooled miR-30 sensor sort-seq; sequence = guide strand. The following applies: shRNA.
In turn, TTCATTGTCACTGTCGCTGCTG gave a sensor-assay potency score (higher = more potent) of 0.841.
On the same count and under the same terms, with ATGTCTGAGATCCTGTACCTGC the figure was -1.08; with TTGACAATCACCATGTTTGTGA, 0.272; with ATTGTCTTCAGGATTCTCGTTG, -0.109.
Regarding TTGATAATCTCAGCAATCCTGT, the sensor-assay potency score (higher = more potent) was -0.197.

Another assay has as its target TTC27. Described as above. The conditions noted are these: shRNA.
As for TACAGATGTATCTTTTACCAGC, the sensor-assay potency score (higher = more potent) is -0.789.
The sequence TTCTAGAGTCACACAGCGCTGA showed a sensor-assay potency score (higher = more potent) of 0.0912.
Still for that read-out and setting: the figure for TTAAAAATCAATATCTTGCATT is -0.512.
Sequence TATCCAACTGATCTTTTGCTTT yielded a sensor-assay potency score (higher = more potent) of -0.994.
As to TACACTTGAGAGCTTCTTGTAA, the sensor-assay potency score (higher = more potent) is -0.514.
As to TTTAAGGACCTGAACATCTTTG, the sensor-assay potency score (higher = more potent) was -0.304.
TTTTTCTCCAGCTCTTGTCTAA gave a sensor-assay potency score (higher = more potent) of -0.459.
In turn, TTGCTGAACCTTGATAGTCTTC registered a sensor-assay potency score (higher = more potent) of -0.804.
Sequence TTCTTTTGAAAATTAGTGCAGA came in with a sensor-assay potency score (higher = more potent) of -0.195.
Still for that read-out and setting: with TACACACTCTTGAAACTCCTTA the figure was 0.361.
The sequence TTACTTTTTGTTTTAATCGGAT showed a sensor-assay potency score (higher = more potent) of -0.347.
In the case of TGAACCTTGATAGTCTTCCAAG, the sensor-assay potency score (higher = more potent) is -1.57.

The target of a further assay is TTC7A. The description is as above. The following applies: shRNA.
Sequence TTTGGCTTCGCTCATCTTCGGC registered a sensor-assay potency score (higher = more potent) of -0.912.
Still for that read-out and setting: with TTGTGGTCTTCTCCAATTCCTG the figure was -1.59; with TTGGCTTCGCTCATCTTCGGCT, -0.61.
In the case of TTCAGATGCCTCGACGTGCTGT, the sensor-assay potency score (higher = more potent) was -0.177.
As to TTTGATGACAAAAGCCTCCGAC, the sensor-assay potency score (higher = more potent) was -0.154.
Take TCTTGCTTGGACTTCAGGGTGG: the sensor-assay potency score (higher = more potent) amounted to 0.115.
In turn, TAGAGTACTGAGTGAGAAGTGG displayed a sensor-assay potency score (higher = more potent) of -0.197.
In turn, TTCCTCGATGTTGTCCTTGGGG registered a sensor-assay potency score (higher = more potent) of -0.621.
In turn, TGGCACTGGAGATCTGTCGGAC came in with a sensor-assay potency score (higher = more potent) of -0.75.
As to TTCTGCAAGCTCACTGTCCGGT, the sensor-assay potency score (higher = more potent) is 0.427.
On to TCTCCTTCAAACACTGCTCCAG, for which the sensor-assay potency score (higher = more potent) was -0.633.
On the same count and under the same terms, the figure for TTCATCTTGCTTGGACTTCAGG is -0.871.

A further assay concerns the target TTLL3. The assay is described as above. The following applies: shRNA.
In the case of TAGCTGTCGCGGTAGAACCACA, the sensor-assay potency score (higher = more potent) is -1.71.
Still for that read-out and setting: with TAGGGTATGACTTCCACTCAGA the figure was -0.0416; with TTTGCCTTTGGCCTTGACCTTC, -0.876; with TGTCGCGGTAGAACCACACGGT, -0.291.
On to TTGGATTGTAAAGATCTTCTTC, for which the sensor-assay potency score (higher = more potent) was determined as 0.486.
Take ATCATCGAAGTCGAACAGCTGT: the sensor-assay potency score (higher = more potent) was -0.524.
Sequence TACTTCTGCACCACCCACTTGC registered a sensor-assay potency score (higher = more potent) of -0.25.
TTTATTTGGTGTTGGATCCAGG came in with a sensor-assay potency score (higher = more potent) of -0.616.
Turning to TTCTGCACCACCCACTTGCCGT, the sensor-assay potency score (higher = more potent) is -1.06.
On the same count and under the same terms, the figure for TTGCACGCCAGCACAGAGCCGG is -1.05.
Same read-out and setting: with TAAATCATCGAAGTCGAACAGC the figure was -0.665.

These data come from the OligoGym collection.
Also: reference of the scale not given here.
